Experimental data as given in PubChem BioAssay (Tox21).
“And” between values parts separate entries of the source, which are not always exact repeats. Equal entries are not always repeated. Results filed as inconclusive are left out. Entries that show only a call come without a potency. Some structures have more than one record in an assay (separate samples or runs), and their calls can disagree. The source made the active and inactive calls. Unless noted, calls come from the whole dose curve; as a rule, active = well fitted curve in the direction sought with a large enough effect in the repeat runs; inconclusive = weak or mixed curves; inactive = no such curve, though single readings can be large; an effect the other way counts as inactive or inconclusive.

What was measured:
[1] = qHTS assay to identify small molecule agonists of the vitamin D receptor (VDR) signaling pathway - cell viability counter screen (AID 743224); note: nearly all actives have a fitted effect of over 50% in size; note: potency is the fitted concentration of half-maximal effect
How it was run: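 VDR-bla cells, 4 h after plating, exposed to compounds for 16 h at 37C; viability then read in the same wells as CellTiter-Glo luminescence after 30 min at room temperature, following the bla FRET read.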

[2] = qHTS assay to identify small molecule antagonists of the vitamin D receptor (VDR) signaling pathway - cell viability counter screen (AID 743225); note: nearly all actives have a fitted effect of over 50% in size; note: potency is the fitted concentration of half-maximal effect
How it was run: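 Cytotoxicity counter screen read by CellTiter-Glo luminescence (30 min, room temperature) in the same wells as the VDR-bla antagonist readout. HEK 293T VDR-UAS-bla cells had 16 h at 37C with compound and 3 nM (final) 1-alpha,25-dihydroxyvitamin D3, then 2 h with FRET substrate.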

[3] = qHTS assay to identify small molecule agonists of the NFkB signaling pathway (AID 1159509; active = well fitted curve in the direction sought with a large enough effect in the signal ratio in the repeat runs, not every such curve was filed as active; the % refers to the signal ratio; note: series mostly up to about 61 µM)
How it was run: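 After overnight attachment, reporter cells received test compounds, DMSO or positive controls and were incubated 5 hr at 37 C. FRET substrate was then added for 1.5 hr at room temperature before dual-emission fluorescence reading.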

[4] = qHTS assay to identify small molecule agonists of the endoplasmic reticulum stress response signaling pathway - cell viability counter screen (AID 1159517; calls by dose curve; note: nearly all actives have a fitted effect of over 50% in size; note: potency is the fitted concentration of half-maximal effect)
How it was run: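 Cells, HeLa ESRE-bla; density, 1,500/well; dosing, 5 hr at 37 C, 5% CO2; readout, CellTiter-Glo luminescence after 30 min RT.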

[5] = biological target: Nuclear receptor ROR-gamma (Homo sapiens) (UniProt P51449); experiment: qHTS assay to identify small molecule antagonists of the retinoid-related orphan receptor gamma (ROR-gamma) signaling pathway (AID 1159521; note: nearly all actives have a fitted effect of over 50% in size; note: potency is the fitted concentration of half-maximal effect)
How it was run: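 Antagonist read-out: drop in luminescence (ONE-Glo) from an RORE-LUC reporter in CHO cells with doxycycline-inducible ROR-gamma; 2 hr compound pretreatment, 1 uM doxycycline, 16 hr incubation at 37 C.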

[6] = qHTS assay to identify small molecule agonists of the AP-1 signaling pathway - cell viability counter screen (AID 1159525; calls by dose curve; note: nearly all actives have a fitted effect of over 55% in size)
How it was run: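 Luminescent ATP readout (Cell Titer Glo, 30 min RT), normalised to DMSO and tetra n-octyl ammonium bromide controls. Cells were ME-180 AP-1-bla in 0.5% dialyzed FBS Opti-MEM, with a 5 h, 37 °C compound exposure.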

[7] = qHTS assay to identify small molecule agonists of the AP-1 signaling pathway (AID 1159526; calls by dose curve)
[8] = qHTS assay to identify small molecule antagonists of the retinoid-related orphan receptor gamma (ROR-gamma) signaling pathway - cell viability counter screen (AID 1159520); note: nearly all actives have a fitted effect of over 50% in size; note: potency is the fitted concentration of half-maximal effect
How it was run: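 Cytotoxicity was read from cellular ATP (CellTiter-Glo luminescence) after 16 hr at 37 C with 1 uM doxycycline induction. The inducer was added 2 hr after compound transfer to Tet-on ROR gamma CHO cells.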

[9] = qHTS assay to identify small molecule agonists of the endoplasmic reticulum stress response signaling pathway (AID 1159516; active = well fitted activation curve with a large enough effect in the signal ratio in the repeat runs, not every such curve was filed as active; the % refers to the signal ratio)
How it was run: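 CellSensor ESRE-bla HeLa cells, 1,500 per well, plated overnight, then exposed to compounds for 5 hr at 37 C. Beta-lactamase reporter read with LiveBLAzer B/G FRET substrate after 2 hr at room temperature, 405 nm excitation, 460 and 530 nm emission.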

[10] = qHTS assay to identify small molecule agonists of the NFkB signaling pathway - cell viability counter screen (AID 1159515; calls by dose curve; note: series mostly up to about 61 µM; nearly all actives have a fitted effect of over 55% in size)
How it was run: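 NFkB-bla ME-180 cells, 2,000/well, plated overnight at 37 C; compound added for 5 hr at 37 C. Viability read in the same wells as the bla reporter, by CellTiter-Glo luminescence after 30 min at room temperature.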

Row | SMILES | Potency [1] | Potency [2] | outcome [3] | Potency [4] | Potency [5] | Potency [6] | outcome [7] | Potency [8] | outcome [9] | Potency [10]
1 | C=CC[C@]1(O)CC[C@H]2[C@@H]3CCC4=CC(=O)CCC4=C3C=C[C@@]21C | inactive | inactive | inactive | inactive | 2.98 µM (active) | inactive | inactive | – | – | –
2 | O=NN1CCNCC1 | inactive | – | inactive | inactive | – | inactive | inactive | inactive | – | –
3 | CCOP(=S)(OCC)SCn1nnc2ccccc2c1=O | 54.9 µM (active) | 49 µM (active) | inactive | inactive | – | inactive | inactive | inactive | inactive | –
4 | C=CC(=O)OCCCCO | inactive | inactive | inactive | inactive | – | – | – | inactive | inactive | –
5 | Oc1ccc(Cl)c(Cl)c1Cl | – | inactive | inactive | inactive | 50.3 µM (active) | inactive | inactive | – | inactive | –
6 | Cc1ccc(-c2c(Cl)nc(C#N)n2S(=O)(=O)N(C)C)cc1 | – | inactive | inactive | inactive | 21.7 µM (active) | inactive | – | – | inactive | –
7 | COC1=CC(=O)O[C@@H](CCc2ccccc2)C1 | inactive | inactive | inactive | inactive | – | inactive | inactive | inactive | inactive | –
8 | CC(C)(C)C(O)C(Oc1ccc(Cl)cc1)n1cncn1 (stereo not given) | – | inactive | inactive | – | – | inactive | – | inactive | – | –
9 | O=C(CBr)Nc1ccc(Cl)cc1C(=O)c1ccccc1F | inactive | inactive | inactive | 23.9 µM (active) | inactive | inactive | – | inactive | – | –
10 | O=C(CBr)c1ccccc1 | inactive | inactive | inactive | inactive | – | inactive | – | inactive | inactive | –
11 | CCn1cc[n+](C)c1 | inactive | inactive | – | inactive | – | inactive | inactive | inactive | inactive | inactive
12 | OCCCBr | inactive | – | inactive | – | – | – | – | inactive | – | –
13 | C=CCC1([C@H](C)CCC)C(=O)NC(=O)NC1=O | inactive | inactive | inactive | inactive | inactive | inactive | inactive | inactive | – | –
14 | CCC(COC(=O)c1cc(OC)c(OC)c(OC)c1)(c1ccccc1)N(C)C (stereo not given) | inactive | inactive | inactive | inactive | – | inactive | – | inactive | inactive | –
15 | N#CCc1ccccc1 | inactive | inactive | inactive | inactive | inactive | inactive | inactive | inactive | – | –
16 | CC1C(=O)C[C@]2(C(C)C)C[C@H]12 (stereo not given in full) | inactive | inactive | inactive | inactive | – | inactive | inactive | inactive | inactive | –
17 | [CH3][Sn]([CH3])([Cl])[Cl] | inactive | inactive | inactive | inactive | 4.93 µM (active) and 6.86 µM (active) | – | – | – | inactive | –
18 | O=C(CCl)c1ccc(Cl)cc1Cl | inactive and 18.8 µM (active) | inactive | inactive | 10.7 µM (active) | 10.6 µM (active) | – | – | 11.9 µM (active) | – | –
19 | Clc1ccc(C(OCCN2CCCCC2)c2ccccc2)cc1 (stereo not given) | – | inactive | inactive | inactive | – | inactive | – | inactive | inactive | –
20 | O=C(Nc1ccccc1)Nc1cnns1 | inactive | inactive | inactive | – | – | – | inactive | inactive | inactive | –
21 | CC1(C)CCC(Cc2ccc(Cl)cc2)C1(O)Cn1cncn1 (stereo not given) | inactive | – | inactive | inactive | 54.5 µM (active) | – | – | – | inactive | –
22 | CCCCOC(=O)c1ccccc1C(=O)OCc1ccccc1 | inactive | inactive | inactive | inactive | – | inactive | inactive | inactive | inactive | –
23 | C=CC(=O)OC(C)(C)C | inactive | inactive | inactive | – | – | inactive | inactive | inactive | inactive | –
24 | O=S(=O)(O)C(F)(F)C(F)(F)C(F)(F)C(F)(F)F | – | – | inactive | – | inactive | – | inactive | inactive | – | –
25 | c1cc2ccc3cccc4ccc(c1)c2c34 | – | – | inactive | – | inactive | – | inactive | inactive | – | –
